Assay results from PubChem BioAssay (NCI).
Compounds without any hit were thinned out: in the full panel of roughly 79,000, 15% have a hit. Unmarked numbers belong to inactive results. The source made the active and inactive calls. Rule as the data show it: active = growth inhibition above about 70%; inactive = the rest.

Assay: NCI Yeast Anticancer Drug Screen. Data for the sgs1 strain (AID 173);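 also: 0% = growth of vehicle-only control cultures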
Settings: S. cerevisiae sgs1 mutant, at 3.7 µM, active compounds read high
Procedure, shortened: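 Read-out: yeast growth inhibition relative to vehicle controls, following compound exposure of a strain with a defined DNA repair/cell cycle alteration.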

Row | SMILES | growth inhibition
1 | Cc1cccc2c(C(O)CBr)cc(-c3ccc(Cl)cc3)nc12 (stereo not drawn) | 7%
2 | CC1=C(SCCO)C(=O)c2ccccc2C1=O | -2%
3 | CC(/C=C/c1ccc2c(c1)OCO2)[N+](=O)[O-] (stereo not drawn) | 82% (active)
4 | COC(=O)C1=C(C)NC(C)=C(C(=O)OCCCN2CCC(c3ccccc3)(c3ccccc3)CC2)C1c1cccc([N+](=O)[O-])c1 (stereo not drawn) | 23%
5 | O=[N+]([O-])c1cc2no[n+]([O-])c2cc1N1CCCCC1 | 72% (active)
6 | COC(=O)c1ccc(NCC2=CC(=O)C=CC2=O)cc1O | 30%
7 | CCCCCCCCNC(=O)C1=C(C)NC(C)=C(C(=O)NCCCCCCCC)C1 | 3%
8 | S=C(Nc1ccc(Cl)c(Cl)c1)SCc1ccc2c(c1)OCO2 | 38%
9 | O=S(=O)(CCCl)c1ccccc1Cl | 0%
10 | Nc1ccccc1CC(O)C(=O)O (stereo not drawn) | 1%
11 | CN(C)c1ccc(Sc2ccc3nc(N)nc(N)c3c2)cc1 | 21%
12 | Cc1ccc(S(=O)(=O)Oc2cc(Cl)c(Cl)cc2Cl)cc1 | -14%
13 | Cc1cc(I)ccc1N | 5%
14 | CC(Br)C(=O)c1ccc2cc(Br)c3ccccc3c2c1 (stereo not drawn) | 8%
15 | O=C(Nc1ccccc1)OCCc1ccc(Cl)c(Cl)c1 | -9%
16 | CC1(Cl)CC(O)C2(CC1Br)C1(C)OC1C1OC1(Br)C2(C)C (stereo not drawn) | -33%
17 | Cc1cc(O)cc(O)c1N=Nc1ccc([N+](=O)[O-])cc1 | -2%
18 | CC1=NN(c2cccc(Cl)c2)C(=O)C1 | -22%
